According to PubChem BioAssay (Tox21):
Results filed as inconclusive are left out. Entries that show only a call come without a potency. The source made the active and inactive calls. Unless noted, the call rests on the fitted dose curve; in most records, active means well fitted curve in the direction sought with a large enough effect in the repeat runs; inconclusive means weak or mixed curves; inactive means no such curve, though single readings can be large; an effect the other way counts as inactive or inconclusive.

Columns and labels:
[1] = qHTS assay to identify aromatase inhibitors - cell viability counter screen (AID 743084);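 further: cells stimulated with testosterone during compound exposure; nearly all actives have a fitted effect of over 55% in size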; further: potency means the concentration at half of the fitted maximal effect
[2] = target: Aryl hydrocarbon receptor (Homo sapiens) (UniProt P35869); test: qHTS assay to identify small molecule that activate the aryl hydrocarbon receptor (AhR) signaling pathway (AID 743085); further: nearly all actives have a fitted effect of over 15% in size; further: potency means the concentration at half of the fitted maximal effect;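 on activation: HG2L7.5c1 human HepG2 liver cells with stably integrated DRE-driven firefly reporter; series mostly up to about 70 µM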
Method in brief: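 Luminescence (ONE-Glo) from a dioxin-responsive-element luciferase reporter in HG2L7.5c1 HepG2 cells after 24 hr compound exposure at 37C; viability measured by CellTiter-Fluor fluorescence beforehand.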

[3] = target: Peroxisome proliferator-activated receptor gamma (Homo sapiens) (UniProt P37231); test: qHTS assay to identify small molecule agonists of the peroxisome proliferator-activated receptor gamma (PPARg) signaling pathway (AID 743094; active means well fitted activation curve with a large enough effect in the signal ratio in the repeat runs, not every such curve was filed as active; the % refers to the signal ratio; further: potency means the concentration at half of the fitted maximal effect)
Method in brief: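 Agonism was assessed in a beta-lactamase reporter system, HEK293H cells with a stably integrated UAS-bla construct under PPARg control; the 17 h treatment at 37C preceded a 1 h room-temperature FRET substrate read.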

[4] = qHTS assay for small molecule agonists of the antioxidant response element (ARE) signaling pathway (AID 743202; active means well fitted activation curve with a large enough effect in the signal ratio in the repeat runs, not every such curve was filed as active; the % refers to the signal ratio; further: potency means the concentration at half of the fitted maximal effect)
Method in brief: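 Following a 16 h, 37 C exposure of reporter HepG2 cells (ARE-driven beta-lactamase, 2,000 cells/well) to compounds, FRET substrate was applied for 2 h at room temperature and fluorescence intensity recorded.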

[5] = qHTS assay for small molecule agonists of the antioxidant response element (ARE) signaling pathway - cell viability counter screen (AID 743203; calls by dose curve; further: nearly all actives have a fitted effect of over 55% in size; further: potency means the concentration at half of the fitted maximal effect)
Method in brief: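 ATP content via CellTiter-Glo luminescence served as the viability measure. Cells: ARE-bla HepG2, 2,000 per well. Exposure: 16 hrs, 37C/5% CO2.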

[6] = qHTS assay for small molecule activators of the heat shock response signaling pathway - cell viability counter screen (AID 743209); further: nearly all actives have a fitted effect of over 50% in size; further: potency means the concentration at half of the fitted maximal effect
Method in brief: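 Compounds dissolved in DMSO were added to overnight-plated HSE-bla HeLa cells and left 5 h at 37 C. Cell viability was quantified by luminescence using CellTiter-Glo.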

[7] = qHTS assay for small molecule activators of the heat shock response signaling pathway (AID 743210; active means well fitted activation curve with a large enough effect in the signal ratio in the repeat runs, with a control signal flat, not every such curve was filed as active; the % refers to the signal ratio; further: series mostly up to about 63 µM)
Method in brief: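 Heat shock element–beta-lactamase HeLa reporter cells; qHTS with compounds for 5 h at 37 C; detection by FRET substrate fluorescence after 2.5 h at RT.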

[8] = qHTS assay to identify small molecule antagonists of the peroxisome proliferator-activated receptor gamma (PPARg) signaling pathway - cell viability counter screen (AID 743194); further: nearly all actives have a fitted effect of over 55% in size; further: potency means the concentration at half of the fitted maximal effect
Method in brief: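 PPARg-UAS-bla HEK293H cells were plated, rested 5 h at 37 C, then treated with compounds plus rosiglitazone (50 nM final) for 17 h at 37 C; viability was then read by CellTiter-Glo luminescence after 30 min at room temperature.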

[9] = target: Peroxisome proliferator-activated receptor gamma (Homo sapiens) (UniProt P37231); test: qHTS assay to identify small molecule antagonists of the peroxisome proliferator-activated receptor gamma (PPARg) signaling pathway (AID 743191; calls by dose curve; further: nearly all actives have a fitted effect of over 30% in size; further: potency means the concentration at half of the fitted maximal effect)
Method in brief: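 GeneBLAzer PPARg UAS-bla HEK293H cells carrying a UAS-driven beta-lactamase reporter were plated at 3000 cells/well, preincubated 5 h at 37C, then given compound for 17 h at 37C; LiveBLAzer B/G FRET substrate was read after 1 h at room temperature.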

[10] = qHTS assay to identify small molecule that activate the aryl hydrocarbon receptor (AhR) signaling pathway - cell viability counter screen (AID 743086); further: nearly all actives have a fitted effect of over 45% in size; further: potency means the concentration at half of the fitted maximal effect
Method in brief: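 HepG2-AhR-luc (HG2L7.5c1) cells, 4000/well, were preincubated 5 h at 37C, exposed to compound in qHTS format for 24 hr at 37C, then given CellTiter-Fluor for 30 min; viability was read as fluorescence in the reporter wells.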

Sequence of Aryl hydrocarbon receptor (Homo sapiens) (P35869 whole entry, looked up): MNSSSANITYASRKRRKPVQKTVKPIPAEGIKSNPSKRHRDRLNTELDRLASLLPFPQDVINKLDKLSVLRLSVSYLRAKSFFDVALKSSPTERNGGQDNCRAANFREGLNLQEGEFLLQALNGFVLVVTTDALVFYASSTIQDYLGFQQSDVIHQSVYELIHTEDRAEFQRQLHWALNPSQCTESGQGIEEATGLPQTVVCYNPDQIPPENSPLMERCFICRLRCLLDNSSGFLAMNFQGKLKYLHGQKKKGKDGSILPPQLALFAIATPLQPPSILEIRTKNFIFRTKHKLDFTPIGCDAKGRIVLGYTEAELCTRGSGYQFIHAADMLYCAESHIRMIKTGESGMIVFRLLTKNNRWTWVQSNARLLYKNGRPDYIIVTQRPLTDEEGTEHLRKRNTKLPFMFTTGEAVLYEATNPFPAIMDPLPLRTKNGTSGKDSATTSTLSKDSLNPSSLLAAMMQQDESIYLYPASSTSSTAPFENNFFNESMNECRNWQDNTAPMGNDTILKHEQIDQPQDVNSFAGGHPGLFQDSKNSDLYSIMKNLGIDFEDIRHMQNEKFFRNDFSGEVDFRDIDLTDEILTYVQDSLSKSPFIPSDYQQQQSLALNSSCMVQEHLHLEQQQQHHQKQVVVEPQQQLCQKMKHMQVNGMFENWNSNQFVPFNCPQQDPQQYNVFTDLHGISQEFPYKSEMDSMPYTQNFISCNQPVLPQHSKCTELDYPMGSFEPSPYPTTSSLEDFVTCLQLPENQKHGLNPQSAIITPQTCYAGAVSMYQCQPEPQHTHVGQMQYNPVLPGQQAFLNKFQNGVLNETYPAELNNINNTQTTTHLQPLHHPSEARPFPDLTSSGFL
Sequence of Peroxisome proliferator-activated receptor gamma (Homo sapiens) (P37231 whole entry, looked up): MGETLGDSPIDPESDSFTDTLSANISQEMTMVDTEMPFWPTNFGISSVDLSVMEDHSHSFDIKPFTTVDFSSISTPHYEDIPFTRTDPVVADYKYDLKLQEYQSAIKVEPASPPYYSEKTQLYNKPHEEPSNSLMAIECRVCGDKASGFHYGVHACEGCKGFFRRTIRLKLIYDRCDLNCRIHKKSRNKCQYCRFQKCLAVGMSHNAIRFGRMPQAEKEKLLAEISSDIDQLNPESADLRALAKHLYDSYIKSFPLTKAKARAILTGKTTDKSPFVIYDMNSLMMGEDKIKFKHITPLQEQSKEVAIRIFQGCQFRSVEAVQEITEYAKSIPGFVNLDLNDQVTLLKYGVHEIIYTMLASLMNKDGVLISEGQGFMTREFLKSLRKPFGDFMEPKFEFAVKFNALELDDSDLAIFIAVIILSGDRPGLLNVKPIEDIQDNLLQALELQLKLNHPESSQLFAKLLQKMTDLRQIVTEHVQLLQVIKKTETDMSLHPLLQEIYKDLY

SMILES	Potency [1]	Potency [2]	Potency [3]	Potency [4]	Potency [5]	Potency [6]	Potency [7]	Potency [8]	Potency [9]	Potency [10]
CCC1CO1 (configuration not stated)	inactive	inactive	inactive	inactive	inactive	inactive	inactive			
O=C1c2ccccc2C(=O)c2c(O)c(O)cc(O)c21	27.3 µM (active)	10.9 µM (active)	inactive		inactive	inactive	inactive	inactive		
CC(C)COCC(CN(Cc1ccccc1)c1ccccc1)N1CCCC1 (configuration not stated)	inactive	inactive	inactive		26.6 µM (active)			26.6 µM (active)	inactive	
CC(=O)Oc1ccc([N+](=O)[O-])cc1CCl	27.3 µM (active)	inactive	inactive			inactive	inactive	inactive		
CCn1cc(C(=O)O)c(=O)c2cc(F)c(N3CCNCC3)cc21	inactive	inactive	inactive	inactive	inactive	inactive	inactive	inactive		
Cc1cc(=O)c2c(O)c3c(O)cc(=O)c4c3c3c(cc(O)c1c23)C(C)(C)C=4O	inactive									inactive
NC1[C@H]2CN(c3nc4c(cc3F)c(=O)c(C(=O)O)cn4-c3ccc(F)cc3F)C[C@@H]12 (some centres not stated)	inactive	inactive	23.9 µM (active)	8.41 µM (active)	inactive	inactive	inactive	inactive		
C=CCc1ccccc1OCC(O)CNC(C)C (configuration not stated)	inactive	inactive	inactive		inactive	inactive	inactive	inactive		
O=C(Cn1ccnc1[N+](=O)[O-])NCCO	inactive	inactive	inactive	inactive	inactive	inactive	inactive	inactive	inactive	
O=Cc1c2ccccc2c(Cl)c2ccccc12	inactive	inactive	9.53 µM (active)	29.9 µM (active)	inactive	inactive		inactive		
CCOC(=O)OC(C)OC(=O)[C@@H]1N2C(=O)[C@@H](NC(=O)[C@H](N)c3ccccc3)[C@H]2SC1(C)C (some centres not stated)	inactive	inactive	inactive	inactive	inactive	inactive	inactive	inactive		
CN1C[C@H](C(=O)N[C@]2(C)O[C@@]3(O)[C@@H]4CCCN4C(=O)[C@H](Cc4ccccc4)N3C2=O)C[C@@H]2c3cccc4[nH]cc(c34)C[C@H]21	inactive	inactive			29.8 µM (active)	inactive	inactive	29.8 µM (active)		
CC1(C)S[C@@H]2[C@H](NC(=O)C(c3ccccc3)S(=O)(=O)O)C(=O)N2[C@H]1C(=O)O (some centres not stated)	inactive	inactive	inactive		inactive	inactive	inactive	inactive	inactive	
O=C(OCC(O)CO)c1ccccc1Nc1ccnc2cc(Cl)ccc12 (configuration not stated)	inactive		inactive	11.9 µM (active)	inactive			inactive		inactive
CCC(C)COC(C)=O (configuration not stated)	inactive			inactive	inactive			inactive		inactive
O=[N+]([O-])c1ccc(O/N=C/c2cc(Br)c(O)c(Br)c2)c([N+](=O)[O-])c1	inactive		inactive	8.59 µM (active)		inactive			19.4 µM (active)	inactive
Oc1c(I)cc(I)c2cccnc12	inactive		inactive		inactive	inactive	inactive		18.8 µM (active)	inactive
c1ccc(C[n+]2cccc3ccccc32)cc1	inactive		inactive		inactive	inactive	inactive		inactive	inactive
Oc1cc2c(cc1O)[C@H]1c3ccc(O)c(O)c3OC[C@@]1(O)C2	24.6 µM (active)		inactive		inactive	inactive				27.6 µM (active)
CC(=O)OCC(=O)NCCCOc1cccc(CN2CCCCC2)c1	inactive		inactive	inactive	inactive	inactive	inactive	inactive		
C/C=C\C/C=C/CCCCCCCCOC(C)=O		inactive			inactive	inactive		inactive		inactive
Cc1c(C)c2c(c(C)c1OC(=O)CCC(=O)OCCO)CC[C@@](C)(CCC[C@H](C)CCC[C@H](C)CCCC(C)C)O2		inactive			inactive	inactive	inactive	33.5 µM (active)	15 µM (active)	inactive
CC(=O)OCCN(CCOC(C)=O)c1ccc(N=Nc2ccc([N+](=O)[O-])cc2C#N)cc1	27.3 µM (active)		inactive		inactive	inactive	inactive	inactive	inactive	
O=C1c2ccccc2C(=O)C1c1nc2ccccc2c(Br)c1O		9.69 µM (active)	inactive	1.54 µM (active)	inactive	inactive	inactive	inactive		inactive
CCCCCCCCC(CCCCCC)C(=O)O (configuration not stated)		inactive		inactive		17.4 µM (active)		38.9 µM (active)		inactive
CCC=CC#N	inactive		inactive	inactive	inactive	inactive	inactive	inactive		inactive
